Each structure is given as a SMILES string. Among all 38,000 compounds or so, about 1,200 (3.2%) showed an effect of 50% or more. The median lay at about -58%. The list comes from a sample in which strong results are over-represented; it also holds similar structures and randomly drawn compounds.

This assay concerns Plasmodium falciparum. Briefly: Calibr Malaria Delayed Death Assay SOP. In kind it is functional, organism-based. Also noted: scale not given: in the data most compounds retested in dose-response had high values. As to conditions: concentration 4.99e-06 (unit not given; other assays of the set use mol/L).
With `COc1ccc(Cn2cc(C(=O)N(C)Cc3ccn[nH]3)nn2)cc1`, the “Percent Effect” value is -12.45%.
Turning to `O=C1CCCN1CCC1CCN(C2CCCNC2)CC1` (configuration not stated), the “Percent Effect” value is -108.9%.
The figure for `N[C@H]1CC[C@@H](Nc2nccc(CCC(F)(F)F)n2)CC1` is 50.03%; for `COc1ccc(C[C@H]2CN(C(=O)c3cscn3)CC[C@@H]2OC)cc1` it is -91.5%; for `Cn1cc(NC(=O)CNC(=O)N2CCN(c3ccc(Cl)cc3)CC2)cn1` it is 2.407%.
As for `CC(C(N)=O)N(C)Cc1ccccc1C(F)(F)F` (configuration not stated), the “Percent Effect” value was -7.943%.
`O=S(=O)(NCc1ccc(S(=O)(=O)N2CCCC2)s1)c1ccc(Cl)cc1`: the “Percent Effect” value is listed as -58.72%.
Regarding `CCc1ccccc1CNC(=O)CNCC(F)(F)F`, the “Percent Effect” value is -137.2%.
As for `Fc1ccccc1OCCN1CCCCC1Cn1cncn1` (configuration not stated), the “Percent Effect” value is on record as -107.8%.
`COc1ccc(F)c(CN2CC(=O)N(c3ccccc3C)CC2C)c1` (configuration not stated): the “Percent Effect” value was 6.943%.
`CN(Cc1ccccc1)CC(C)(C)NC(=O)c1ccon1`: the “Percent Effect” value is on record as -38.2%.
`O=S1(=O)c2cccnc2OC(COc2ccccc2)CN1CC1CC1` (configuration not stated): the “Percent Effect” value is -105.2%.
The result for `Cc1noc(C)c1CN1CCCC(CN(C(=O)OC(C)(C)C)C(C)C)C1` (configuration not stated) reads 52.41%; that for `N[C@H]1CN(Cc2cnc(N3CCCC3)nc2)C[C@@H]1C1CC1`, -9.289%; that for `CN(C(=O)CSc1ccccn1)C1CCCN(CCc2ccccc2)C1` (configuration not stated), -11.51%.
The result for `CN1CC[C@H](N(Cc2ccccc2)Cc2ccccc2)C[C@H](O)C1` reads 71.85%; that for `OC(CNc1ccncn1)CN1CCCCCC1` (configuration not stated), -2.039%.
In the case of `CCCSc1nn(CCN(C)C)c2nc3sc(C)c(CC)c3c(=O)n12`, the “Percent Effect” value is on record as 46.83%.
As for `COc1ccc(CN2CC(=O)N(c3ccc(C)cc3)CC2C)cc1O` (configuration not stated), the “Percent Effect” value worked out at -98.66%.
The figure for `CCN1CCC(CNS(=O)(=O)N2CCc3ccccc3C2)C1` (configuration not stated) is 54.33%.
Turning to `O=C1CN(C(=O)c2ccc(Cl)cc2)CC(O)CN1Cc1cccs1` (configuration not stated), the “Percent Effect” value was determined as -105.2%.
Take `FC(F)(F)c1ccc(-c2cc(NC3CCNCC3)nc3[nH]ccc23)nc1`: the “Percent Effect” value is given as -115.3%.
The result for `O=C(CCc1ccccn1)NC1CCCN(C2Cc3ccccc3C2)C1` (configuration not stated) reads 9.867%.
The result for `Cc1cc(C)n(-c2cccc(C(=O)Nc3n[nH]c(C4CCCO4)n3)c2)n1` (configuration not stated) reads -55.68%; that for `CC(C)OCc1nn(C)c2c1CCN(CC1CC1)C2.O=C(O)C(F)(F)F`, -24.03%.
With `FC(F)(F)c1cccc(OC2CCN(Cc3ncc[nH]3)CC2)c1`, the “Percent Effect” value is -24.7%.
Regarding `CO[C@@H]1CCN(Cc2ccccn2)[C@@H]2CN(Cc3ccco3)C[C@@H]21.O=C(O)C(F)(F)F.O=C(O)C(F)(F)F.O=C(O)C(F)(F)F`, the “Percent Effect” value is 81.61%.
The result for `CC(C)[C@H](N)c1nnc(SCC(=O)Nc2ccc(Br)cc2)o1.Cl` reads -137.1%.
The result for `CCn1ccnc1CN1CCCC1c1c(C)nn(C)c1OC` (configuration not stated) reads -32.78%; that for `Cc1ccc(N2C[C@H]3CCC[C@@H](CN(C)C)[C@H]3C2)nn1.O=C(O)C(F)(F)F`, -59.72%.
The result for `COc1ccc(Cn2nnnc2SCC2CCCN(C)C2)cc1` (configuration not stated) reads 58.9%; that for `Cn1cc(CN2CCC3(CC2)CC(Nc2nccs2)CO3)cn1.O=C(O)C(F)(F)F` (configuration not stated), -11.64%; that for `O=C(O)C(F)(F)F.O=C(O)C(F)(F)F.c1csc(CN2CCC3(CC2)CCN(CC2CC2)CC3)n1`, 31.82%.
In the case of `CN1CCCN(c2nc(C3CCCC3)nc3c2cnn3C)CC1`, the “Percent Effect” value was -58.12%.
The result for `c1ccc(-c2nc3c(c(NCCCn4cncn4)n2)CCNCC3)nc1` reads -4.332%; that for `Cc1noc(C)c1-c1n[nH]c2c1CN(S(=O)(=O)c1cccs1)CC2`, -28.6%; that for `Cc1nn(C2CCS(=O)(=O)C2)c(O)c1Cc1ccccc1Cl` (configuration not stated), -17.18%.
With `Cc1ccc(CN2CCN(c3nc4c(s3)c(C)nn4C)C(C)C2=O)cc1` (configuration not stated), the “Percent Effect” value is 68.91%.
Regarding `CCCn1cc(NC(=O)c2ccncc2)ccc1=O`, the “Percent Effect” value is recorded as -98.41%.
Take `Cn1nc2c(cc1=O)CN(c1nc3ccccc3s1)CC2`: the “Percent Effect” value is given as -163.5%.
As for `CC(=O)N(C)Cc1cccc(NC(=O)c2cnn(C)c2C)c1`, the “Percent Effect” value is reported as -25.31%.
Regarding `CCCN(Cc1cccnc1)C1CC(C)(C)NC(C)(C)C1.O=C(O)CC(O)(CC(=O)O)C(=O)O`, the “Percent Effect” value stood at 76.54%.
As for `O=C(NCCn1ccnc1)c1ccn(-c2ccc(F)cc2)n1`, the “Percent Effect” value is -157.5%.
The result for `O=C(NC1CCN(c2cccc(C(F)(F)F)n2)CC1)C1CC1` reads -20.01%; that for `CCN(CC1CN(Cc2ncc[nH]2)CCO1)c1cccnn1` (configuration not stated), -7.517%.
The result for `CC1CCN(Cc2ccc(CNC(=O)c3ccn(C)c(=O)c3)cc2)CC1` reads -16.27%; that for `CC(C)c1ccc(S(=O)(=O)Cc2nc(N)nc(N(C)C)n2)cc1`, -42.62%.
The figure for `CC(CNC(=O)c1cc(C2CC2)nc2c1cnn2C)Cn1cccn1` (configuration not stated) is -106.1%; for `CN(C)S(=O)(=O)N1C[C@@H]2COC[C@]2(COc2ccccn2)C1.O=C(O)C(F)(F)F` it is -16.81%; for `COCC(=O)N1CCc2ccccc2C12CCNCC2.Cl` it is -57.82%.
Take `O=C(O)C(F)(F)F.c1cncc(N2CCC3(CCCN(c4ccncc4)C3)CC2)c1`: the “Percent Effect” value is reported as 46.04%.
The figure for `CCc1ccc(CN2CCNC(C(=O)N3CCN(C)CC3)C2)o1` (configuration not stated) is -22.63%.

The values above are taken from ChEMBL document CHEMBL3988442, “University of Dundee, Small-Polar-MMV Screening Library” (2021).
